Only some compounds are listed: those with a hit (about 1.8% of all), similar ones and a draw of the others.
GALR2 antag – GALR2 antagonists in receptor-expressing cells, primary screen | actives 0.39% (n = 140,000) | Galanin receptor type 2 (Homo sapiens), O43603 | antagonist mode | inhibition, % at 4 µM; in the data active = inhibition above about 27%;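 also: cells stimulated with galanin 1-16 at roughly its EC80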
Target sequence (O43603 whole entry, looked up): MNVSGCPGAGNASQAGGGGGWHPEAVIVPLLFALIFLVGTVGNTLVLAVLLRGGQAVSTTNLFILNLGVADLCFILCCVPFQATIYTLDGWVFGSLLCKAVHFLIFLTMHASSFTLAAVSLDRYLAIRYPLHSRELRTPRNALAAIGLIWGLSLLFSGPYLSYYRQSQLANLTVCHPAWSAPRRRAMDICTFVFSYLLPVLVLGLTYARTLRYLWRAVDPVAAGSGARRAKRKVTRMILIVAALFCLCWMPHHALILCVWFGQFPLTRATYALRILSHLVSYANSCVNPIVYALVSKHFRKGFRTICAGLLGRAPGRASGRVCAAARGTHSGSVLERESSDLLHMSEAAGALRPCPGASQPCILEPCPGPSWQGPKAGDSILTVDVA
MRP reversal – reversal of MRP1-mediated doxorubicin resistance, primary screen, H69AR cells, doxorubicin co-treatment | AID 602, 2007 | differential viability (reversal), % at 10 µM | actives 0.04% (n = 85,000) | H69AR cells + 2 uM doxorubicin, CellTiter-Glo, 72 h;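 active = viability drop by adding the cancer drug above about 55%, with treated viability meeting a 40% cutoff, limit read from the data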;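 also: larger differential means the compound sensitizes cells more to doxorubicin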
GALR2 agonist – GALR2 receptor agonists, primary screen, cell-based | activation, % (concentration not given with the values) | Galanin receptor type 2 (Homo sapiens), O43603 | actives 0.48% (n = 140,000) | GALR2-expressing cells, agonist activation read-out; in the data active = activation above about 5%, passing the limit was not always enough
S1P2 blocker – human S1P2 receptor antagonists, primary screen, cell-based. AID 736, 2007. inhibition, % at 5 µM. Sphingosine 1-phosphate receptor 2 (Homo sapiens), O95136. cell-based S1P2 antagonist assay, inhibition at 5 uM. actives 0.21% (n = 97,000); in the data active = inhibition above about 45%;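 also: CRE beta-lactamase reporter cells expressing human S1P2 stimulated with S1P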
Target sequence (O95136 whole entry, looked up): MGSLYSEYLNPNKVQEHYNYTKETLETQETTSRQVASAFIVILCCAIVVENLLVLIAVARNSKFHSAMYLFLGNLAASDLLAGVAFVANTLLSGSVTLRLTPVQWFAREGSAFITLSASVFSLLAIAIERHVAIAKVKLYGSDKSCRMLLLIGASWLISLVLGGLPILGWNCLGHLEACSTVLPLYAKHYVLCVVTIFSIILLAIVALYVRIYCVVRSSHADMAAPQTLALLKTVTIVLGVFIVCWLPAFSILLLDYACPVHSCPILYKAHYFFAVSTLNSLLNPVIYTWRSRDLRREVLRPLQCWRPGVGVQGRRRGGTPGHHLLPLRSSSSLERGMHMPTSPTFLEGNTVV
MRP1 act – H69AR viability gain despite doxorubicin, primary screen, MRP-1 activator project, H69AR cells, CellTiter-Glo; viability rescue; viability increase, % at 10 µM; actives 0.61% (n = 140,000); AID 799, 2007;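 active = viability gain under doxorubicin at or above a set limit, the compound median plus 3 SD, cut at about 4.7% in these data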;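 also: MRP-1 overexpressing cells given doxorubicin 25 µM after compound pretreatment; 18-22 h compound pretreatment then 72 h with doxorubicin before readout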
S1P2 agonist – S1P2 receptor agonists, primary screen, cell-based | Sphingosine 1-phosphate receptor 2 (Homo sapiens), O95136 | S1P2-expressing cell line, agonist reporter read-out | activation, % at 4.5 µM | actives 0.46% (n = 97,000) | AID 729, 2007; in the data active = activation above about 16%
Of the large screens only hits and unclear results are named; the others gave an inactive call.

CCc1ccc(NC(=O)N(Cc2ccco2)C(C)c2cccs2)cc1 (stereo not drawn)	S1P2 agonist 41
Cc1ccc(C(=O)c2cc([N+](=O)[O-])ccc2N2CCOCC2)cc1	none (no result: MRP reversal, S1P2 blocker, S1P2 agonist)
CCn1c2ccccc2c2nc3cc(S(=O)(=O)N4CCOCC4)ccc3nc21	S1P2 agonist 31
C=C(C)Cn1c(SCC#N)nc2ccccc2c1=O	none
CCOc1ccc(N(CC(=O)NCc2ccccc2)S(=O)(=O)c2c(C)noc2C)cc1	none
CCOc1ccc(NC(=O)Nc2cc(-c3ccccc3)sc2C(=O)OC)cc1	MRP1 act 6.1 (no result: MRP reversal, S1P2 blocker, S1P2 agonist)
COc1cc(-c2nnc(COC(=O)c3c4c(nc5ccccc35)CCCC4)o2)cc(OC)c1OC	S1P2 agonist 43 (no result: MRP reversal)
Cc1cccc(-n2c(SCc3cc(=O)n4c(C)cccc4n3)nc3[nH]ncc3c2=O)c1	S1P2 agonist 17
COC(=O)c1ccc(NC(=O)C2CCN(C(=O)c3cc(OC)c(OC)c(OC)c3)CC2)cc1	none
Cc1ccccc1NN=Nc1nc2c([nH]1)c(=O)n(C)c(=O)n2C	none (no result: MRP reversal, S1P2 blocker, S1P2 agonist)
CCOC(=O)C1=C(C)N(CCCC(=O)O)C(=O)NC1c1ccc(OC)cc1 (stereo not drawn)	none (no result: MRP reversal, S1P2 blocker, S1P2 agonist)
CCOC(=O)c1cc2c(=O)n3ccccc3nc2n(CCOC)c1=NC(=O)c1ccncc1	GALR2 agonist 7.5, S1P2 agonist 19
COC(=O)C1=CN(C(C)C)C=C(C(=O)OC)C1c1cc(Br)c(OC)c(OC)c1	GALR2 agonist 22, S1P2 agonist 18
CS(=O)(=O)NCc1nnc(SCC(=O)NC2CCCCC2)n1-c1ccc(F)cc1	S1P2 agonist 102.8
CCOc1cc(NC(=S)NCc2ccco2)c(OCC)cc1NC(=O)CC(C)C	none (no result: MRP reversal, S1P2 blocker, S1P2 agonist)
O=C(O)CCCC(=O)N1CCN(c2cccc(Cl)c2)CC1	none
O=C(CCn1nnc2ccccc21)Nc1nnc(Cc2ccccc2)s1	none
Cc1ccc(Cn2c(=N)c(C(=O)NCc3ccco3)cc3c(=O)n4ccccc4nc32)cc1	GALR2 agonist 6.8, S1P2 agonist 24
O=C(c1cccc(F)c1)N1CCc2ccccc21	none
O=C(Nc1nnc(C(F)(F)F)s1)C1COc2ccccc2O1 (stereo not drawn)	MRP1 act 5.3
O=C(CSc1nnc(-c2ccccc2)n1-c1ccc(Cl)cc1)N/N=C/c1ccco1	MRP1 act 5.2 (no result: MRP reversal, S1P2 blocker, S1P2 agonist)
C(=N\Nc1ccccc1)/c1ccc(N2CCOCC2)cc1	none (no result: MRP reversal)
COc1ccccc1CNC(=O)c1cccc(N(C)C)c1	none
CCOc1ccc2c(c1)c(N=O)c(O)n2C	MRP1 act 6.0 (no result: MRP reversal, S1P2 blocker, S1P2 agonist)
COC(=O)c1c(NC(=O)c2c(-c3ccccc3Cl)noc2C)sc2c1CCC2	none
Cc1ccc2nc(C)cc(Nc3ccc4c(c3)OCCO4)c2c1	none (no result: MRP reversal)
Cc1scc(C(=O)N/N=C/c2ccc(OC(C)C)cc2)c1C	none (no result: MRP reversal)
COc1ccc(OC)c(NC(=O)CN(c2ccc(C)cc2)S(=O)(=O)c2c(C)noc2C)c1	GALR2 agonist 6.9
CCOc1ccc(/C=N/NC(=O)c2c(C)n(C)c3ccc(OC)cc23)cc1	none (no result: MRP reversal, S1P2 blocker, S1P2 agonist)
COc1ccc(C2=NOC(C(=O)NC3CCCCC3)C2)cc1OC (stereo not drawn)	none
O=S1(=O)C=C(Sc2nc3ccccc3s2)c2ccccc21	GALR2 antag 74 (no result: S1P2 blocker, S1P2 agonist)
CC(C)c1nnc(NC(=O)CSc2nc3ccccc3s2)s1	none
Cc1cc(=O)[nH]c(N/N=C/c2cccs2)n1	none (no result: MRP reversal, S1P2 blocker, S1P2 agonist)
O=C(CC(Nc1ccc(F)cc1)C(=O)OCC(=O)c1cccs1)c1ccccc1 (stereo not drawn)	MRP1 act 5.2 (no result: MRP reversal, S1P2 blocker, S1P2 agonist)
CC1=C(C(=O)OC2CCCCC2)C(c2ccc(C)o2)C2=C(CC(C)(C)CC2=O)N1 (stereo not drawn)	none
Cc1cccc(NC(=O)Nc2ccc(C#N)cc2)n1	GALR2 antag 38 (no result: S1P2 blocker, S1P2 agonist)
N#C/C(=N\Nc1ccccc1F)C(=N)N1CCCCC1	MRP1 act 8.2
COc1ccc(C2=Nn3c(nnc3-c3ccccc3)SC2)cc1OC	S1P2 agonist 27
COC(=O)CCc1c(C)[nH]c(C(=O)OCc2ccccc2)c1C	MRP1 act 5.1
Cc1ccc2cc(C#N)c(N3CCCN(S(=O)(=O)c4ccc(F)cc4)CC3)nc2c1	none
CC(C)CN(CC(C)C)C(=O)Cc1coc2ccc3ccccc3c12	none
Cc1cc(C)c(C#N)c(Nc2ccccc2Cl)n1	none
CC1=C(C(=O)Nc2ccccc2)C(c2ccc(C)o2)N2C(=O)CSC2=N1 (stereo not drawn)	MRP1 act 11
COc1c([N+](=O)[O-])c(=O)oc2ccccc12	none (no result: MRP reversal, S1P2 blocker, S1P2 agonist)
O=c1ccn(-c2cccc(C(F)(F)F)c2)nc1-c1ccn(-c2ccccc2)n1	S1P2 agonist 25 (no result: MRP reversal)
O=C1C=C(NCc2ccccc2)CCC1	none (no result: MRP reversal, S1P2 blocker, S1P2 agonist)
COC(=O)c1ccc(CSc2nc3c(c(=O)n2-c2ccccc2)SCC3)o1	none (no result: S1P2 blocker, S1P2 agonist)
COc1cc(C(=O)Nc2nc3ccccc3s2)ccc1OCc1c(C)noc1C	none
N#C/C(=N\Nc1ccccc1)C(=N)N1CCOCC1	MRP1 act 6.8 (no result: MRP reversal, S1P2 blocker, S1P2 agonist)
Nc1ccc(O)cc1C(=O)OCC(=O)c1ccc(C2CCCCC2)cc1	GALR2 agonist 6.3 (no result: MRP reversal, S1P2 blocker, S1P2 agonist)
CC1CCc2cc(F)ccc2N1C(=O)c1cnc2sccn2c1=O (stereo not drawn)	none
O=C(NCCC1=CCCCC1)C(=O)NCC(c1ccco1)N1CCN(c2ccccc2F)CC1 (stereo not drawn)	none (no result: MRP reversal, S1P2 blocker, S1P2 agonist)
COc1cccc(-n2c(SCC(=O)NCc3cccs3)nc3ccccc3c2=O)c1	none (no result: MRP reversal, S1P2 blocker, S1P2 agonist)
O=C(CC(Nc1ccc(F)cc1)C(=O)O)c1ccccc1 (stereo not drawn)	none
CS(=O)(=O)N(CC(=O)O)c1cccc(Cl)c1	none
O=C(CSc1ncn[nH]1)Nc1ccc(Br)cc1F	MRP1 act 7.0
CCOC(=O)N1CCN(C(=O)c2ccc3c(SCC(=O)O)c4c(nc3c2)CCCC4)CC1	none
CCOC(=O)C1=C(C)N=C2SC(CC)C(=O)N2C1c1cccc(F)c1 (stereo not drawn)	MRP1 act 6.3
COc1nc(C)nc(NC(=O)NS(=O)(=O)c2ccc(C)cc2)n1	S1P2 agonist 26
CC(=O)OC(C)(C)C#CCN1CCCC1	none
CCOC(=O)c1cc2c(=O)n3ccccc3nc2n(CCOC)c1=NC(=O)C(C)(C)C	GALR2 agonist 8.7, S1P2 agonist 25
Cc1cc(C)nc(NC(=NCCc2c[nH]c3ccccc23)NC(=O)Nc2ccccc2)n1	none (no result: MRP reversal, S1P2 blocker, S1P2 agonist)
CCOC(=O)c1c(-c2cccc([N+](=O)[O-])c2)csc1NC(=O)C1CCCCC1	MRP1 act 9.4 (no result: MRP reversal)
COc1ccc(-c2noc(CCC(=O)NC3CCCCC3)n2)cc1OC	none
C=C(C)C(=O)NC1=NN(c2ccccc2)C(=O)C1	MRP1 act 6.0 (no result: MRP reversal, S1P2 blocker, S1P2 agonist)
Cn1cccc1Cc1nnc(SCC(=O)NC2CCCC2)n1-c1ccc(F)cc1	none
